In the supplement of paper PMC9135407:
Where a name gives a salt, the structure may show the parent alone. In all, about 5,800 compounds went through this assay and about 620 (11%) showed activity. This is one part of a sample in which actives are shown more often than they occur. A number with no mark means an inactive call.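 Rule for the calls: active = score above a cut-off or among the top three wells of a plate; in these data no inactive exceeds 0.85.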

Tested on: primary human hepatic stellate cells (donor 1)
Test: scaled lipid accumulation score (0 = DMSO-like, 1 = nortriptyline-like); higher = stronger HSC inactivation (lipid re-accumulation), active = hit call of the paper
Details: 48 h
[1] = library stock concentration: 10 mM
[2] = library stock concentration: 2 mM
[3] = library stock concentration: 3.33 mM
[4] = library stock concentration: 80 uM
[5] = library stock concentration: 400 uM
[6] = library stock concentration: 1 mM

## CC1CC2C3CCC4=CC(=O)C=CC4(C)C3(F)C(O)CC2(C)C1C(=O)CO (centres undefined)
[1]
  scaled lipid accumulation score: ≤ 0

## COc1cc2ncnc(Nc3ccc(F)c(Cl)c3)c2cc1NC(=O)C=CCN1CCCCC1 [listing 1 of 2 here]
[2]
  scaled lipid accumulation score: 0.903 (active)
[1]
  scaled lipid accumulation score: 1.47 (active)

## COc1cc2ncnc(Nc3ccc(F)c(Cl)c3)c2cc1NC(=O)C=CCN1CCCCC1 [listing 2 of 2 here]
[3]
  scaled lipid accumulation score: 1.08 (active)

## CNC(=O)CN1CCC(Oc2cc3c(Nc4cccc(Cl)c4F)ncnc3cc2OC)CC1 [AZD8931 (Sapitinib)]
[3]
  scaled lipid accumulation score: 0.28
[1]
  scaled lipid accumulation score: 0.713

## COc1cc2ncnc(Nc3ccc(F)c(Cl)c3)c2cc1NC(=O)/C=C/CN1CCCCC1
[4]
  scaled lipid accumulation score: ≤ -0.016
[5]
  scaled lipid accumulation score: 0.274
[1]
  scaled lipid accumulation score: 0.219

## O=C1/C(=C/c2cccs2)CCC/C1=C\c1cccs1
[1]
  scaled lipid accumulation score: ≤ 0

## CC(=O)N1CCN(c2ccc(OCC3COC(Cn4ccnc4)(c4ccc(Cl)cc4Cl)O3)cc2)CC1 (centres undefined)
[1]
  scaled lipid accumulation score: 0.048

## CC(=O)N1CCN(c2ccc(OCC3COC(Cn4ccnc4)(c4ccc(Cl)cc4Cl)O3)cc2)CC1 (centres undefined) [Ketoconazole]
  scaled lipid accumulation score: 0.131
[3]
  scaled lipid accumulation score: 0.086

## CC(=O)Oc1c(C)c(C)c2c(c1C)CCC(C)(CCCC(C)CCCC(C)CCCC(C)C)O2 (stereo not drawn) [Alpha-tochopheryl acetate]
[1]
  scaled lipid accumulation score: 0.117

## O=C1NC(=O)c2c1c1c3ccccc3[nH]c1n1cncc21 [Isogranulatimide]
[3]
  scaled lipid accumulation score: ≤ 0

## CCCCC[C@H](O)/C=C/[C@@H]1[C@@H](C/C=C\CCCC(=O)OC(C)C)[C@@H](O)C[C@H]1O [Prostaglandin F2.alpha. isopropyl ester]
[6]
  scaled lipid accumulation score: ≤ 0

## O=C(O)CC/C=C\C[C@H]1CO[C@@H](c2ccccc2Cl)O[C@H]1c1ccccc1O
[1]
  scaled lipid accumulation score: ≤ 0

## C=C1C(=CC=C2CCC[C@]3(C)[C@@H]([C@H](C)CCCC(C)C)CC[C@@H]23)C[C@@H](O)C[C@@H]1O [Alfacalcidol]
[1]
  scaled lipid accumulation score: 1.03 (active)

## C=C1/C(=C\C=C2/CCC[C@]3(C)[C@@H]([C@H](C)CCCC(C)C)CC[C@@H]23)C[C@@H](O)C[C@@H]1O [Alfacalcidol]
[3]
  scaled lipid accumulation score: ≤ 0
Library stock concentration: 5 mM
  scaled lipid accumulation score: ≤ -0.006

## C=C1/C(=C\C=C2/CCC[C@]3(C)[C@@H]([C@H](C)CCCC(C)(C)O)CC[C@@H]23)C[C@@H](O)C[C@@H]1O [Calcitriol]
[3]
  scaled lipid accumulation score: ≤ 0
Library stock concentration: 4.8 mM
  scaled lipid accumulation score: 0.018
[1]
  scaled lipid accumulation score: ≤ 0

## C=C1/C(=C\C=C2/CCC[C@]3(C)[C@@H]([C@H](C)CCCC(C)(C)O)CC[C@@H]23)C[C@@H](O)C[C@@H]1O
[1]
  scaled lipid accumulation score: ≤ 0

## C=C1/C(=C\C=C2/CCC[C@]3(C)[C@@H]([C@H](C)CCCC(C)(C)O)CC[C@@H]23)C[C@@H](O)C[C@@H]1O [1?,25-Dihydroxyvitamin D3]
[6]
  scaled lipid accumulation score: 0.004

## O=C(c1cc2cc(O)ccc2[nH]1)c1cc2cc(O)ccc2[nH]1 [Flt-3 Inhibitor II]
[3]
  scaled lipid accumulation score: ≤ 0

## Nc1ccccc1NC(=O)c1ccc(CNc2nccc(-c3cccnc3)n2)cc1 [Mocetinostat] [listing 1 of 2 here]
[2]
  scaled lipid accumulation score: 0.728 (active)
[1]
  scaled lipid accumulation score: 0.648 (active)

## Nc1ccccc1NC(=O)c1ccc(CNC(=O)OCc2cccnc2)cc1
[4]
  scaled lipid accumulation score: ≤ 0
[5]
  scaled lipid accumulation score: ≤ 0
[6]
  scaled lipid accumulation score: 0.014
[2]
  scaled lipid accumulation score: ≤ 0
[1]
  scaled lipid accumulation score: 0.628

## CC(=O)Nc1ccc(C(=O)Nc2ccccc2N)cc1 [CI994 (Tacedinaline)]
[3]
  scaled lipid accumulation score: ≤ 0
[1]
  scaled lipid accumulation score: 0.161

## Nc1ccccc1NC(=O)c1ccc(CNc2nccc(-c3cccnc3)n2)cc1 [Mocetinostat (MGCD0103)] [listing 1 of 2 here]
[1]
  scaled lipid accumulation score: 0.769

## O=C(Nc1ccc(Cl)cc1)c1ccccc1NCc1ccncc1 [VEGF Receptor Tyrosine Kinase Inhibitor II]
[3]
  scaled lipid accumulation score: ≤ 0

## Nc1ccccc1NC(=O)c1ccc(CNC(=O)OCc2cccnc2)cc1 [Entinostat (MS-275)]
[3]
  scaled lipid accumulation score: 0.152
[1]
  scaled lipid accumulation score: 0.418

## Nc1ccccc1NC(=O)c1ccc(CNc2nccc(-c3cccnc3)n2)cc1 [Mocetinostat] [listing 2 of 2 here]
[4]
  scaled lipid accumulation score: ≤ 0
[5]
  scaled lipid accumulation score: ≤ 0

## Nc1ccccc1NC(=O)c1ccc(CNc2nccc(-c3cccnc3)n2)cc1 [Mocetinostat (MGCD0103)] [listing 2 of 2 here]
[3]
  scaled lipid accumulation score: 0.974 (active)

## COC(=O)C(N)Cc1ccc(Cl)cc1 (racemic) [DL-p-Chlorophenylalanine methyl ester hydrochloride]
[1]
  scaled lipid accumulation score: ≤ 0

## CCCCCCCC/C=C\CCCCCCCC(=O)OC[C@@H](O)COP(=O)(O)O [1-Oleoyl Lysophosphatidic Acid]
[6]
  scaled lipid accumulation score: ≤ 0

## CCCCCCCC/C=C\CCCCCCCC(=O)OC[C@@H](O)COP(=O)(O)O [1-Oleoyl Lysophosphatidic Acid (sodium salt)]
[6]
  scaled lipid accumulation score: ≤ 0

## CCCCCCCCCCOc1ccc(OCC(=O)Cn2cc(C(=O)OC)c3cc(C(=O)O)ccc32)cc1
[6]
  scaled lipid accumulation score: ≤ 0

## CCCCCCC(Sc1nc(Cl)cc(NCc2ccc(-c3ccccc3)cc2)n1)C(=O)O (centres undefined)
[6]
  scaled lipid accumulation score: ≤ 0

## CCCCCC(=O)CCC1C(=O)C=CC1C/C=C\CCCC(=O)O (centres undefined) [13,14-dihydro-15-keto Prostaglandin J2]
[6]
  scaled lipid accumulation score: ≤ 0

## CCCCC[C@H](O)/C=C/[C@H]1OC(O)C[C@H](O)[C@@H]1C/C=C\CCCC(=O)O (some centres undefined) [Thromboxane B2]
[6]
  scaled lipid accumulation score: ≤ 0

## CC(C)CCN1C(=O)N(CCN(C)C)C(=O)C12CCN(Cc1cn(C)c3ccccc13)CC2
[1]
  scaled lipid accumulation score: 0.692 (active)

## C[C@@H]1[C@H](O)[C@@H](C)/C=C/C=C/C=C/C=C/C=C/C=C/C=C/[C@H](O[C@@H]2O[C@H](C)[C@@H](O)[C@H](N)[C@@H]2O)C[C@@H]2O[C@](O)(C[C@@H](O)C[C@@H](O)[C@H](O)CC[C@@H](O)C[C@@H](O)CC(=O)O[C@H]1C)C[C@H](O)[C@H]2C(=O)O [Amphotericin b]
[1]
  scaled lipid accumulation score: ≤ 0

## C[C@@H]1[C@H](O)[C@@H](C)/C=C/C=C/C=C/C=C/C=C/C=C/C=C/[C@H](O[C@@H]2O[C@H](C)[C@@H](O)[C@H](N)[C@@H]2O)C[C@@H]2O[C@](O)(C[C@@H](O)C[C@@H](O)[C@H](O)CC[C@@H](O)C[C@@H](O)CC(=O)O[C@H]1C)C[C@H](O)[C@H]2C(=O)O [Amphotericin B]
  scaled lipid accumulation score: 0.003
[3]
  scaled lipid accumulation score: 0.002
[1]
  scaled lipid accumulation score: ≤ 0
